Source: PubChem BioAssay (NMMLSC)
RGS7-Gao reg = regulators of human RGS7-Galphao interaction; P09471; Multiplexed bead flow cytometry, RGS7-Galphao binding; actives lie on both sides; binding response (% of control), % at 10 µM; 220,000 tested, 0.35% active; in the data active = binding response below about 49% or above about 150%; inconclusive = no clear call, values can overlap the other calls; inactive = in between;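 note: fluorescent Galphao held in activated GDP-AlF4 state binding bead-coupled RGS7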
Target sequence (P09471 whole entry, looked up): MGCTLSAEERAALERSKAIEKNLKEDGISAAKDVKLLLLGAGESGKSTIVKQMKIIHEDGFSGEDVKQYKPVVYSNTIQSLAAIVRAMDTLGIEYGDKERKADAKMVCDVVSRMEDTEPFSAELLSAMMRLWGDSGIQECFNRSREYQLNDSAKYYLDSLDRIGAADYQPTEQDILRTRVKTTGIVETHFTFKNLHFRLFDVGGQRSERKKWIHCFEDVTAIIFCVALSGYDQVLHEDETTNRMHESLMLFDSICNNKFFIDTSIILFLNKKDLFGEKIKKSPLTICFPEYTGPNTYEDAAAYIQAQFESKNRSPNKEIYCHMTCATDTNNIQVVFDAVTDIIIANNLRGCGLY
RGS8-Gao reg = modulates binding of RGS8 to human Galphao | multiplexed bead flow cytometry; actives lie on both sides | response (percent of control binding), % at 10 µM | 220,000 tested, 0.34% active; in the data active = response below about 60% or above about 140%; inactive = in between;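 note: Galphao activated as the GDP aluminium fluoride complex binding bead-coupled RGS8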
GSH fluor = compound fluoresces at 488/530 nm on GSH beads | GSH beads flow cytometry, compound fluorescence 488/530 nm; hits give high values | fluorescence (KMESF) at 10 µM | 190,000 tested, 0.25% active | AID 1776; in the data active = fluorescence above about 89;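 note: glutathione beads carrying GST-tagged Bcl family fusion proteins plus one bare bead set; values are compound well signal with DMSO vehicle wells as background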
Avidin bead fluor = avidin bead compound fluorescence profile; Avidin beads, compound fluorescence 488/530 nm, flow cytometry; hits give high values; 220,000 tested, 0.38% active; fluorescence (KMESF) at 10 µM; in the data active = fluorescence above about 47
RGS16-Gao = regulators of human RGS16-Galphao interaction; bead-based flow cytometry RGS16-Galphao binding, fluorescence; actives lie on both sides; binding response (% of control), % at 10 µM; 220,000 tested, 0.38% active; AID 1441;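 note: Galphao activated by GDP with aluminum fluoride before binding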
Target sequence (O15492 whole entry, looked up): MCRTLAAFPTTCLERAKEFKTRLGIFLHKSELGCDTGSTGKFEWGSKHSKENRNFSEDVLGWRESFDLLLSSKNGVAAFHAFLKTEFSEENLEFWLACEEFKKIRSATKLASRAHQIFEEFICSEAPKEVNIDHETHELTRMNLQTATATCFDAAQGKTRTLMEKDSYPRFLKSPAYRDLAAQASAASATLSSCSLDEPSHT
Target sequence (P09471 whole entry, looked up): as the sequence (P09471 whole entry, looked up) above
RGS4-Gao reg = modulates binding of RGS4 to human Galphao | P09471 | Multiplexed bead flow cytometry; actives lie on both sides | binding response (% of control), % at 10 µM | 220,000 tested, 0.33% active | AID 1415; in the data active = binding response below about 49% or above about 150%; inactive = in between;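 note: fluorescent Galphao activated with aluminum fluoride binding bead-coupled RGS4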
RGS-Gao = regulators of human RGS4-Galphao interaction; AID 1504; shares compounds with RGS16-Gao; 1,600 tested, 99% active; RGS4–Galpha-o binding response, % at 10 µM; multiplexed bead flow cytometry, RGS–Galpha-o binding;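 note: fluorescently labeled Galpha-o bound to GDP with aluminium fluoride binding biotinylated RGS beads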
Biotin-avidin = counter-screen: compounds disrupting biotin binding to avidin beads | streptavidin beads, fluorescein-biotin binding, flow cytometry | shares compounds with RGS16-Gao | inhibition, % at 10 µM | 1,700 tested, under 10 active | AID 1783;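 active = inhibition above 50%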;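 note: median green fluorescence of gated singlet beads compared with DMSO control wells; 0% = DMSO wells and 100% = complete loss of bead fluorescence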
RGS8-Gao single = confirmation of regulators of human RGS8-Galphao interaction; shares compounds with RGS16-Gao; bead-based flow cytometry RGS8-Galphao binding, fluorescence; actives lie on both sides; binding response (% of control), % at 10 µM; 1,700 tested, 3% active; AID 1836; in the data active = binding response below about 72% or above about 130%; inactive = in between;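 note: Galphao activated as GDP AlF4 complex before binding bead RGS8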
RGS7-Gao confirm = confirmation of regulators of human RGS7-Galphao interaction; shares compounds with RGS16-Gao; bead-based flow cytometry RGS7-Galphao binding; actives lie on both sides; response (percent of control binding), % at 10 µM; 1,700 tested, 7.8% active; AID 1837; in the data active = response below about 75% or above about 130%; inactive = in between;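 note: fluorescent Galphao activated with GDP and aluminum fluoride binding bead-coupled RGS7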
RGS16-Gao single = RGS16-Galphao interaction regulation, single point confirmation | shares compounds with RGS16-Gao | response (% of control binding), % at 10 µM | 1,700 tested, 4% active | bead-based flow cytometry, RGS16-Galphao binding; actives lie on both sides; in the data active = response below about 74% or above about 130%; inactive = in between;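 note: Galphao activated as the GDP aluminium fluoride complex binding bead-coupled RGS16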
RGS4-Gao single = RGS4-Galphao interaction regulation, single point confirmation; shares compounds with RGS16-Gao; RGS4-Galphao binding, multiplexed bead flow cytometry; actives lie on both sides; binding response (% of control), % at 10 µM; 1,700 tested, 4% active; AID 1840; in the data active = binding response below about 74% or above about 130%; inactive = in between
RGS19-Gao single = confirmation of regulators of human RGS19-Galphao interaction. bead-based flow cytometry RGS19-Galphao binding; actives lie on both sides. AID 1841. response (percent of control binding), % at 10 µM. 1,700 tested, 5% active. shares compounds with RGS16-Gao; in the data active = response below about 50% or above about 160%; inactive = in between;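 note: 100% = no compound control and 0% = blank background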
Starred values were filed as active, the others as inactive; ? = inconclusive; . = no result given; [ ] = remark or other dose. A selection: hits, their analogues and other compounds. The true share with any hit is near 1.2%. Unless noted, the rule behind the calls is not given here.

SMILES | RGS7-Gao reg | RGS8-Gao reg | GSH fluor | Avidin bead fluor | RGS16-Gao | RGS4-Gao reg | Biotin-avidin | RGS8-Gao single | RGS7-Gao confirm | RGS16-Gao single | RGS4-Gao single | RGS19-Gao single | others
CCCc1ccc(C(=O)NC(=O)c2ccccc2O)cc1 | ? | 53.4* | . | 2 | 32.2 | 32.9* | -1.0 | 100.1 | 98.0 | 97.5 | 99.1 | 102.1
Cc1nc(NCCN2CCOCC2)c2nnn(Cc3ccccc3Cl)c2n1 | 99.9 | 103.5 | 46 | 8 | 92.8 | 101.0 | . | . | . | . | . | .
CC1(C)CC(=O)C(N=Nc2ccc(OC(F)F)cc2)=C(O)C1 | 92.0 | 77.1 | 11 | 16 | 33.9 | 88.6 | . | . | . | . | . | .
CCCCN(CC)Cc1ccc(CNC(=O)Nc2ccc(Cl)cc2)o1 | 102.8 | 103.6 | 16 | 5 | 102.8 | 103.0 | . | . | . | . | . | .
COc1ccc(OC)c(CC(NC(C)=O)C(=O)NC2CCN(c3cc(C)nc4ncnn34)CC2)c1 (configuration not stated) | 100.5 | 101.7 | 23 | 10 | 103.6 | 100.2 | . | . | . | . | . | .
CNC(=O)c1ccccc1Sc1ccccc1CO | ? | 80.9 | . | 7 | 97.5 | 93.8 | 0.0 | 109.6 | 106.1 | 111.5 | 105.8 | 106.3
CCOc1ccc2cc(C3CC(c4ccco4)=NN3S(C)(=O)=O)c(Cl)nc2c1 (configuration not stated) | ? | 97.9 | . | 6 | 99.1 | 98.3 | . | . | . | . | . | .
CC1Cc2ccccc2N1C1=CC(=O)CCC1 (configuration not stated) | 98.8 | 96.9 | 13 | 7 | 97.9 | 97.0 | . | . | . | . | . | .
COc1ccc(/C(O)=C2\C(=O)C(=O)N(Cc3ccco3)C2c2cc(OC)ccc2OC)cc1 (configuration not stated) | 26.4* | 23.7* | 11 | 6 | 21.3* | 31.2* | -1.1 | 100.2 | 101.8 | 100.6 | 99.9 | 93.7
CN1CCN(/C(=N\O)c2nonc2N)CC1 | 97.4 | 103.0 | 24 | 5 | 107.6 | 99.2 | . | . | . | . | . | .
Cc1nn(-c2cccc(Cl)c2)c2nc(-c3ccncc3)cc(C(=O)N3CCOCC3)c12 | 98.6 | 103.6 | 15 | 11 | 112.2 | 101.8 | . | . | . | . | . | .
c1cc2c(cc1Nc1nc(-c3ccc4c(c3)OCO4)cs1)OCCO2 | 93.0 | 95.9 | 13 | 33 | 95.5 | 92.9 | . | . | . | . | . | .
O=C(O)CCCC(=O)N1CCC(C(O)(c2ccccc2)c2ccccc2)CC1 | 94.8 | 93.1 | 18 | 8 | 106.8 | 102.2 | -1.3 | 102.5 | 96.3 | 99.6 | 98.9 | 100.8
Cc1cc2cc(CCNC(=O)c3ccc(C)c([N+](=O)[O-])c3)c(=O)[nH]c2cc1C | 7.7* | 16.5* | 10 | -3 | 5.8 | 3.7* | 0.2 | 101.5 | 103.3 | 101.5 | 101.5 | 96.1
Cc1cc(OCC(=O)Nc2ccncc2)ccc1[N+](=O)[O-] | ? | 97.0 | 16 | 9 | 98.5 | 97.9 | . | . | . | . | . | .
O=C(O)CCCNC(=O)c1ccc(NC(=O)Cc2ccc(Cl)cc2)cc1 | 102.5 | 101.4 | 21 | 8 | 105.4 | 98.6 | . | . | . | . | . | .
Cc1cc(=O)[nH]c(SCn2nnc3ccccc3c2=O)n1 | 29.6* | 36.5* | 24 | 12 | 34.4 | 36.2* | -1.8 | 99.7 | 96.8 | 95.8 | 96.0 | 103.2
O=C(O)C1CCN(C(=O)CCc2ccccc2)CC1 | ? | 99.6 | . | 6 | 106.0 | 102.3 | . | . | . | . | . | .
CCOC(=O)c1c(C)[nH]c(C(=O)Cn2nnc(-c3ccccc3Cl)n2)c1C | 100.0 | 100.5 | 13 | 37 | 99.3 | 103.9 | . | . | . | . | . | .
Cc1ccc(S(=O)(=O)NCCc2nnc3ccc(SCC(=O)Nc4nc5ccccc5s4)nn23)cc1 | 108.7 | 114.2 | 8 | 3 | 177.3*[activator] | 104.8 | 0.3 | 95.0 | 90.8 | 93.0 | 91.9 | 81.6 | RGS-Gao=104.8*
CCCc1cc(=O)oc2c3c(c4c(c12)OC(C)(C)C=C4)OC(C)C(C)C3O (configuration not stated) | ? | 10.2* | . | 0 | -5.8* | -6.7* | -1.8 | 107.2 | 110.7 | 108.3 | 110.0 | 112.4
CCOc1ccc(CCNC(=O)c2cc3sccc3n2C)cc1OCC | 140.7 | 141.5*[activator] | 33 | 3 | -273.5 | 154.5*[activator] | 0.7 | 98.5 | 98.9 | 98.8 | 99.2 | 83.8
CC(C)c1onc(C(=O)N2C(C)CCCC2C)c1[N+](=O)[O-] (configuration not stated) | 99.1 | 101.6 | 10 | 3 | 107.0 | 98.8 | . | . | . | . | . | .
COc1ccccc1NC(=O)c1c(N=Cc2cccc([N+](=O)[O-])c2)cnn1C | ? | 101.0 | . | 6 | 93.9 | 97.1 | . | . | . | . | . | .
CSc1ccc(C2C(C#N)=C(N)Oc3c2ccc(=O)c2c(C)oc(C)c32)cc1 (configuration not stated) | 254.3*[activator] | 132.2 | 159* | 93* | 472.6 | 179.6*[activator] | 2.0 | 98.6 | 96.0 | 101.2 | 100.2 | 98.1
SMILES | RGS7-Gao reg | RGS8-Gao reg | GSH fluor | Avidin bead fluor | RGS16-Gao | RGS4-Gao reg | Biotin-avidin | RGS8-Gao single | RGS7-Gao confirm | RGS16-Gao single | RGS4-Gao single | RGS19-Gao single | others
CCOc1ccccc1/C=N/NC(=O)c1cccc(S(=O)(=O)N(CC)CC)c1 | 91.6 | 99.8 | 11 | 11 | 93.8 | 92.9 | . | . | . | . | . | .
CCc1ccc(NC(=O)Nc2cccs2)cc1 | -10.8* | 5.8* | 10 | -3 | -19.6* | -31.7* | 0.6 | 105.0 | 97.8 | 105.6 | 102.8 | 96.3
Cc1cccnc1NC(=O)C1CCCN(S(=O)(=O)c2ccc3c(c2)oc(=O)n3C)C1 (configuration not stated) | 114.4 | 142.0*[activator] | 19 | 7 | 229.4 | 115.8 | -0.3 | 100.6 | 100.8 | 99.5 | 101.4 | 98.5 | RGS-Gao=115.8*
COc1ccc(Cl)cc1S(=O)(=O)N1CCCC1 | . | . | 44 | . | . | . | 0.5 | 102.1 | 103.4 | 106.2 | 103.0 | 109.9
CCCC(=O)N1CCN(c2ccc(NC(=O)c3cccs3)cc2)CC1 | 91.4 | 101.2 | 13 | 15 | 94.8 | 94.7 | . | . | . | . | . | .
C/C(=N\Nc1ccc(F)cc1F)c1ccc(Br)s1 | ? | 102.4 | 14 | 9 | 102.6 | 101.7 | . | . | . | . | . | .
